Hits are enriched below; roughly 1.6% of the tested compounds scored in any of these assays.
eIF4H inh: human eIF4H binding inhibitors, primary screen, translation initiation inhibitor project, biochemical, uHTS, fluorescence polarization. Eukaryotic translation initiation factor 4H (Homo sapiens), Q15056. inhibition, % at 35 µM. eIF4H fluorescence polarization binding assay. 0.94% of 290,000 active;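 also: calls also rest on retests at 20 µM and on dose response follow-up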
PERK inh: block of dimerizer-induced PERK translation repression, primary screen, PERK inhibitor project, CHO PERK-DD cells, SEAP luminescence, HTS; Eukaryotic translation initiation factor 2-alpha kinase 3 (Homo sapiens), Q9NZJ5; CHO PERK-DD fusion, SEAP luminescence translation reporter; inhibition, % at 5.6 µM; 0.17% of 220,000 active; AID 1416, 2008;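 active = inhibition above the mean inhibition of all tested compounds plus 3 SD, set separately per screening campaign, cut at about 2.9% in these data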;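 also: PERK kinase domain activated by AP20187 dimerizer at 100 nM; 0% = DMSO with dimerizer and 100% = rapamycin at 8.4 µM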
MLLE-PAM2 inh: inhibitors of PABP1 MLLE–PAM2 peptide binding, primary screen, biochemical, fluorescence polarization, FITC-PAM2, GST-MLLE. AID 588489, 2011. 0.36% of 360,000 active. inhibition, % at 20 µM; in the data active = inhibition above about 35%, passing the limit was not always enough;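 also: plate controls were DMSO wells with GST-MLLE for no effect and wells lacking GST-MLLE protein for full effect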
Target sequence (P11940 whole entry, looked up): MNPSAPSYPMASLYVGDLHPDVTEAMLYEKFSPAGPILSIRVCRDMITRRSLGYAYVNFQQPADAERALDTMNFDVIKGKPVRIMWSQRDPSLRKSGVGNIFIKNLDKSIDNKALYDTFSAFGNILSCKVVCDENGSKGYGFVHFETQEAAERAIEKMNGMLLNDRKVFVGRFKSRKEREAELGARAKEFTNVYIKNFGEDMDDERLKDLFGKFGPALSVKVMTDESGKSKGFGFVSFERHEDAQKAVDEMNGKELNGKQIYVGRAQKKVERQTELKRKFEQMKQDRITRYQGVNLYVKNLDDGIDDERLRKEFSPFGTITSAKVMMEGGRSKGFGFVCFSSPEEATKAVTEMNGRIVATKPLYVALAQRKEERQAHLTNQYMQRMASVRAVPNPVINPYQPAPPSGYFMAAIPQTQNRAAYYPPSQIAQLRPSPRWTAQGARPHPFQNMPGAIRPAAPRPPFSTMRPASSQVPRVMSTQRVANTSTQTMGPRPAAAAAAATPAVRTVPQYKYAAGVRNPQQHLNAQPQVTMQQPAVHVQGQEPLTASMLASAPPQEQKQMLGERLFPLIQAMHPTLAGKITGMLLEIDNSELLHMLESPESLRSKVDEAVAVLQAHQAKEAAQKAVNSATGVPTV
eIF4E-4G inh: eIF4E–eIF4G protein interaction inhibitors, primary screen, biochemical, uHTS, TR-FRET, eIF4GI fragment; TR-FRET eIF4E-eIF4GI(517-606) binding, 2 h; inhibition, % at 21.7 µM; 0.37% of 220,000 active; AID 782, 2007; Eukaryotic translation initiation factor 4E (Mus musculus) + Eukaryotic translation …;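 active = inhibition above about 30%, limit read from the data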;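 also: 0% = full FRET control wells and 100% = background wells lacking eIF4GI fragment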
PABP FP inh: PABP poly(A) RNA binding inhibitors, primary screen, biochemical, fluorescence polarization, uHTS | inhibition, % at 35 µM | AID 2014, 2009 | 1% of 290,000 active | Polyadenylate-binding protein 1 (Homo sapiens), P11940;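 also: calls also rest on retests at 20 µM and on dose response follow-up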
Starred values were filed as active, the others as inactive; [ ] = dose if it differs, or a comment. Unless noted, no rule for the calls is given here.

What do the screens show for `N#CC1=C(N)OC2=C(CC/C2=C\c2ccccc2)C1c1ccccc1` (stereo not drawn)?
eIF4H inh: inconclusive; PERK inh: 0; MLLE-PAM2 inh: 73; eIF4E-4G inh: 0; PABP FP inh: inconclusive

Results for COc1ccc(-n2c(CN3CCC(C(N)=O)CC3)nc3ccc([N+](=O)[O-])cc3c2=O)c(OC)c1 ?
eIF4H inh: active; PERK inh: 1; MLLE-PAM2 inh: 1; eIF4E-4G inh: 6; PABP FP inh: 62

Results for Cc1ccccc1-n1c(SCC(=O)c2cc(C)n(C)c2C)nnc1-c1cccnc1 ?
eIF4H inh: 16; PERK inh: -1; MLLE-PAM2 inh: -19; eIF4E-4G inh: 3; PABP FP inh: 23

How did COc1ccc(C(=O)N2CCN(S(=O)(=O)c3ccc(C)cc3C)CC2)cc1S(=O)(=O)N1CCOCC1 do in these assays?
MLLE-PAM2 inh: 4

How did C=CCN([C@H](C(=O)OC)C(C)C)S(=O)(=O)CCNCc1ccccc1 do in these assays?
MLLE-PAM2 inh: -8

What do the screens show for `COc1ccc(C(=O)NC(=S)Nc2ccc(NC(=O)c3ccco3)cc2)cc1[N+](=O)[O-]`?
eIF4H inh: 2; PERK inh: 1; MLLE-PAM2 inh: 35; eIF4E-4G inh: 1; PABP FP inh: 37

What do the screens show for `CCOC(=O)c1ccccc1NC(=O)N1CCn2c(C)ccc2C1CC` (stereo not drawn)?
eIF4H inh: inconclusive; PERK inh: -1; MLLE-PAM2 inh: 5; eIF4E-4G inh: 6; PABP FP inh: 116*

What do the screens show for `Oc1ccc2ccccc2c1N=Nc1ccccn1`?
eIF4H inh: 2; PERK inh: -1; MLLE-PAM2 inh: -16; eIF4E-4G inh: 1; PABP FP inh: 2

How did CC(C)Cn1c(SCC(=O)c2c(N)n(C)c(=O)n(C)c2=O)nc2ccccc21 do in these assays?
eIF4H inh: 4; PERK inh: 0; MLLE-PAM2 inh: -114; eIF4E-4G inh: 1; PABP FP inh: -12

How did c1cc(CNc2ccc3c(c2)OCO3)ccn1 do in these assays?
eIF4H inh: 21; PERK inh: 0; MLLE-PAM2 inh: 80*; eIF4E-4G inh: 4; PABP FP inh: 37

What do the screens show for `COc1ccc(CNC(=O)C(c2ccco2)N(Cc2cccs2)C(=O)Cc2cccs2)cc1` (stereo not drawn)?
eIF4H inh: -9; PERK inh: 0; MLLE-PAM2 inh: 7; eIF4E-4G inh: 1; PABP FP inh: -5

What do the screens show for `CC(=O)OCC(=O)Nc1ccc(SC(F)F)cc1`?
eIF4H inh: 0; PERK inh: 0; MLLE-PAM2 inh: 30; eIF4E-4G inh: -1; PABP FP inh: -15

How did CCOC(=O)c1cnn(C(=O)c2ccccc2)c1N do in these assays?
eIF4H inh: -12; PERK inh: 0; MLLE-PAM2 inh: -11; eIF4E-4G inh: 45*[fluorescence artefact?]; PABP FP inh: -3

Results for Cc1oc(/N=C/c2ccc(Cl)cc2Cl)c(C#N)c1C ?
eIF4H inh: 18; PERK inh: 0; MLLE-PAM2 inh: -3; eIF4E-4G inh: 4; PABP FP inh: 35

How did Cc1ccc(NC(=O)CN2C(=O)S/C(=C\c3ccc(-c4cccc(C(=O)O)c4C)o3)C2=O)cc1C do in these assays?
eIF4H inh: 68*; PERK inh: 0; MLLE-PAM2 inh: 2; eIF4E-4G inh: 58*; PABP FP inh: -9

Results for COc1ccccc1NC(=O)c1ccc(NC(=O)c2cc3c(s2)CCC3)cc1 ?
eIF4H inh: -7; PERK inh: 0; MLLE-PAM2 inh: -3; eIF4E-4G inh: 41*; PABP FP inh: 25

How did Clc1cccc(Cc2c(C3CCCCC3)nc3ccc(Br)cn23)c1 do in these assays?
MLLE-PAM2 inh: 0

What do the screens show for `O=c1oc2c(O)c(O)cc3c(=O)oc4c(O)c(O)cc1c4c23`?
eIF4H inh: 102; PERK inh: 2; MLLE-PAM2 inh: 8; eIF4E-4G inh: 56*[fluorescence artefact?]; PABP FP inh: -4

How did CCCCC1=CC2=C(c3ccco3)C(=O)C(C)(OC(=O)c3ccc(OC)cc3)C(=O)C2=CN1Cc1ccccc1 (stereo not drawn) do in these assays?
eIF4H inh: 68; MLLE-PAM2 inh: 4; eIF4E-4G inh: 5; PABP FP inh: 40*

What do the screens show for `Cc1ccc(S(=O)(=O)N2C[C@H]3[C@H]4C(=O)N(c5ccccc5)C(=O)[C@H]4C[C@H](OC(=O)NC4CCCC4)[C@@]3(O)C2)cc1`?
MLLE-PAM2 inh: -1

Results for CC(OC(=O)C1CCN(S(=O)(=O)c2ccc3c(c2)OCCO3)CC1)C(=O)NC1(C#N)CCCCC1 (stereo not drawn) ?
MLLE-PAM2 inh: -6

What do the screens show for `CN(C)C(CNC(=O)c1cccc(S(=O)(=O)NCc2ccccc2)c1)c1ccccc1` (stereo not drawn)?
MLLE-PAM2 inh: -6

How did COc1ccc(N/N=C(\C#N)C(N)=O)cc1 do in these assays?
eIF4H inh: -12; PERK inh: 1; MLLE-PAM2 inh: -2; eIF4E-4G inh: -7; PABP FP inh: 9

How did COc1cc([N+](=O)[O-])cc2sc(NC(=O)C(C)(C)C)nc12 do in these assays?
eIF4H inh: 11; PERK inh: 3.5*; MLLE-PAM2 inh: -7; eIF4E-4G inh: -5; PABP FP inh: -10

Results for O=C(NC(=S)Nc1ccc(S(=O)(=O)N2CCCC2)cc1)c1cccs1 ?
eIF4H inh: 6; PERK inh: -1; MLLE-PAM2 inh: 47*; eIF4E-4G inh: -1; PABP FP inh: 2

Results for O=C(Nn1c(O)c(C=C2N=c3ccccc3=N2)sc1=S)c1cccc(Cl)c1 ?
eIF4H inh: 66; PERK inh: 0; MLLE-PAM2 inh: -72; eIF4E-4G inh: -6; PABP FP inh: 38*

Results for NC(=O)c1cccc(-c2csc(C(O)c3ccccc3)n2)c1 (stereo not drawn) ?
MLLE-PAM2 inh: -2

How did O=[N+]([O-])c1cn(Cc2ccc(Cl)cc2)cn1 do in these assays?
eIF4H inh: -10; PERK inh: 0; MLLE-PAM2 inh: 7; eIF4E-4G inh: 2; PABP FP inh: -4

Results for COc1ccc(N(C)S(=O)(=O)c2cccc(C(=O)N3CCN(S(=O)(=O)c4ccc(C)cc4)CC3)c2)cc1 ?
eIF4H inh: -11; MLLE-PAM2 inh: 12; PABP FP inh: -4

Results for O=C(CN1C(=O)S/C(=C\c2ccc(-c3cc(C(=O)O)ccc3Cl)o2)C1=O)Nc1ccc2c(c1)OCO2 ?
eIF4H inh: 68*; MLLE-PAM2 inh: 6; PABP FP inh: 38*

What do the screens show for `O=C(COC(=O)c1cc2c(s1)CCC2)Nc1ccc(F)cc1`?
eIF4H inh: 97*; PERK inh: 0; MLLE-PAM2 inh: 4; eIF4E-4G inh: 17; PABP FP inh: 35*

What do the screens show for `O=c1[nH]c2ccccc2nc1/C=C/c1ccc(F)cc1`?
eIF4H inh: 86; PERK inh: 2; MLLE-PAM2 inh: -69; eIF4E-4G inh: 3; PABP FP inh: 88*

What do the screens show for `Cc1cnc(C(=O)OCC(=O)c2ccc(C)s2)cn1`?
MLLE-PAM2 inh: -3

Source: PubChem (several laboratories)
